Screening results: PubChem BioAssay, several laboratories
Rows were chosen to be rich in hits. Some 4.1% of all compounds tested hit in one or more screens of this group.
MazF activator – activators of E. coli MazEF toxin-antitoxin RNase; P0AE70; FAM/BHQ RNA-DNA oligo cleavage fluorescence, 5 h; activation, % at 20 µM; 350,000 tested, 0.32% active; AID 504720; in the data active means activation above about 50%
Target sequence (P0AE70 whole entry, looked up): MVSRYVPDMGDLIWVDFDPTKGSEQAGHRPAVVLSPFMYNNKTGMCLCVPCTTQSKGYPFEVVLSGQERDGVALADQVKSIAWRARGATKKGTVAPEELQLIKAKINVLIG
BoNT A protease – blocks Botulinum neurotoxin A light chain protease. multiplex microsphere protease substrate cleavage, flow cytometry. inhibition, % at 10 µM. 360,000 tested, 0.17% active. AID 588499; further: plate controls were buffer without enzyme for full effect and enzyme alone for no effect
Anthrax LF prot – blocks Bacillus anthracis lethal factor protease; P15917; multiplex microsphere protease cleavage assay, LF; 360,000 tested, 0.12% active; inhibition, % at 10 µM; further: plate controls were buffer without enzyme for full effect and enzyme alone for no effect
BoNT F protease – blocks Botulinum neurotoxin F light chain protease | Multiplex microsphere protease cleavage assay, flow cytometry | inhibition, % at 10 µM | 360,000 tested, 0.22% active; in the data active means inhibition above about 35%, passing the limit was not always enough; inconclusive means no clear call, values can overlap the other calls; further: plate controls were buffer without enzyme for full effect and enzyme alone for no effect
Autofluor counter – counter-screen for toxin protease inhibitors: compound fluorescence | 360,000 tested, 3.1% active | compound autofluorescence counterscreen, microsphere flow cytometry; hits give high values | fluorescence intensity (test concentration not listed); in the data active means fluorescence intensity above about 16000; inconclusive means no clear call, values can overlap the other calls
VHR inh abs – inhibitors of human VHR1 phosphatase (DUSP3); P51452; recombinant VHR phosphatase, pNPP absorbance; inhibition, % at 13.3 µM; 290,000 tested, 0.52% active; AID 1654; in the data active means inhibition above about 50%
Target sequence (P51452 whole entry, looked up): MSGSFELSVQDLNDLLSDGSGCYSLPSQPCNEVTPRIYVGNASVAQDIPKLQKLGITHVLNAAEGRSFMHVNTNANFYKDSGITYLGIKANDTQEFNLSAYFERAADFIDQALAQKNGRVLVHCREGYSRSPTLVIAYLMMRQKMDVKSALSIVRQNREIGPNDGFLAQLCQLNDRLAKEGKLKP
Starred values were filed as active, the others as inactive. Unless noted, no stated cut-off is given here; in the data, active means inhibition above about 30%; inconclusive means no clear call, values can overlap the other calls; inactive means below that.

Screening Cc1ccc(OCC(=O)Nc2nnc(C3CCCO3)s2)c(Br)c1 (configuration not stated) returned MazF activator 2, BoNT A protease 0, Anthrax LF prot 1, BoNT F protease -4, Autofluor counter 3791 and VHR inh abs -1.
Screening C[C@@H]1NC(=O)c2cc([N+](=O)[O-])cc(I)c2NCCCC[C@@H](C(N)=O)NC(=O)[C@H](CCC(=O)O)NC1=O returned MazF activator -15, BoNT A protease 0, Anthrax LF prot -1, BoNT F protease -6, Autofluor counter 4118 and VHR inh abs -4.
For FC(F)(F)c1cccc(N2CCN(Cc3cccnc3)CC2)c1 the results were MazF activator 5, BoNT A protease 1, Anthrax LF prot -1, BoNT F protease 4, Autofluor counter 16207* and VHR inh abs 9.
`CN(C)C(=O)c1ccc(NC(=O)c2sccc2-c2ccccc2)cc1` gave MazF activator -3, BoNT A protease 0, Anthrax LF prot 4, BoNT F protease -10, Autofluor counter 5823 and VHR inh abs 57*.
Screening C[C@@H](NC(=O)[C@@H]1CCCN1C(=O)[C@@H]1CCCN1C(=O)c1ccccc1)c1ccccc1 returned BoNT A protease 0, Anthrax LF prot 0, BoNT F protease 4 and Autofluor counter 4334.
`CC12CCC(=O)C=C1CCC1C2CCC2(C)C(c3csc(N)n3)CCC12` (configuration not stated) gave MazF activator -5, BoNT A protease 0, Anthrax LF prot 2, BoNT F protease 2 and Autofluor counter 3395.
Cn1nc(C(C)(C)C)cc1C(=O)Nc1nc2c(s1)C(=O)CC(C)(C)C2 was read as MazF activator -2, BoNT A protease 0, Anthrax LF prot 1, BoNT F protease 2, Autofluor counter 22625* and VHR inh abs 15.
CCCCNc1oc(-c2cccs2)nc1S(=O)(=O)c1ccccc1 was read as MazF activator -1, BoNT A protease 4, Anthrax LF prot 0, BoNT F protease 5, Autofluor counter 22130* and VHR inh abs -7.
COc1cc(N2CCOCC2)ncn1 was read as MazF activator 12, BoNT A protease inconclusive, Anthrax LF prot -3, BoNT F protease -1, Autofluor counter 23005* and VHR inh abs 23.
COc1cccc(C(=O)NCCC(=O)NCc2cc(=O)n(C)c(=O)n2C)c1 was read as MazF activator 4, BoNT A protease 1, Anthrax LF prot 2, BoNT F protease -1, Autofluor counter 5344 and VHR inh abs 11.
Screening Nc1nccc(NCCSCc2ccccc2)n1 returned MazF activator -1, BoNT A protease 0, Anthrax LF prot 4, BoNT F protease -6 and Autofluor counter 3513.
`CC1(C)CC(=O)C(C(c2ccco2)C2C(=O)CC(C)(C)CC2=O)C(=O)C1` gave MazF activator -7, BoNT A protease -1, Anthrax LF prot -2, BoNT F protease -2, Autofluor counter 23157* and VHR inh abs 4.
`CC(C)(C)c1ccccc1OCC(=O)NCCC(=O)O` gave MazF activator 6, BoNT A protease -3, Anthrax LF prot -1, BoNT F protease -4, Autofluor counter 24308* and VHR inh abs 18.
`C=CC(=O)NC(NC(=O)C=C)c1ccc(Br)cc1` gave MazF activator 2, BoNT A protease inconclusive, Anthrax LF prot 0, BoNT F protease -4, Autofluor counter 21256* and VHR inh abs 27.
Screening O=C(COC(=O)CCN1C(=O)/C(=C\C=C\c2ccccc2)SC1=S)Nc1cc(F)ccc1F returned MazF activator -13, BoNT A protease 42*, Anthrax LF prot 20, BoNT F protease 11, Autofluor counter 4972 and VHR inh abs 19.
Screening CCOC(=O)c1c(C)n(C)c2ccc(O)c(CN(C)C)c12 returned MazF activator -2, BoNT A protease 0, Anthrax LF prot 1, BoNT F protease 1, Autofluor counter 2493 and VHR inh abs 19.
O=C(NCCc1ccc(F)cc1)c1ccc(NS(=O)(=O)c2ccc3[nH]c(=O)[nH]c3c2)cc1 was read as MazF activator 6, BoNT A protease 3, Anthrax LF prot -1, BoNT F protease 14 and Autofluor counter 5131.
Screening COc1cccc(NC(=O)Cc2nnc(SCC(=O)NC(C)c3ccccc3)n2C)c1 (configuration not stated) returned MazF activator 3, BoNT A protease inconclusive, Anthrax LF prot -4, BoNT F protease -10, Autofluor counter 21780* and VHR inh abs -4.
`CS(=O)(=O)N(CC(=O)N1CCCC1)c1cc(Cl)c(Cl)cc1Cl` gave MazF activator 0, BoNT A protease 3, Anthrax LF prot -2, BoNT F protease 2, Autofluor counter 22315* and VHR inh abs 10.
CCNc1nc(Oc2ccc(C(=O)OCC)cc2)nc(SC)n1 was read as MazF activator -3, BoNT A protease 0, Anthrax LF prot 1, BoNT F protease 2, Autofluor counter 5151 and VHR inh abs 8.
`O=[N+]([O-])c1ccc(/C=N/n2c(C3CCCCC3)n[nH]c2=S)cc1` gave MazF activator -6, BoNT A protease inconclusive, Anthrax LF prot 0, BoNT F protease -2, Autofluor counter 22651* and VHR inh abs 6.
CCc1nc(SCC(=O)N2CCN(c3ccccc3)CC2)c2c(=O)n(C)c(=O)n(C)c2n1 was read as VHR inh abs 16.
`CCN(CC(=O)Nc1c(F)cccc1F)C(=O)c1ccc2ncsc2c1` gave MazF activator 7, BoNT A protease -181, Anthrax LF prot -42, BoNT F protease -311 and Autofluor counter 49356*.
Cc1cc2c(ncn2Cc2ccccc2)c([N+](=O)[O-])c1C was read as MazF activator 8, BoNT A protease 0, Anthrax LF prot -5, BoNT F protease 2, Autofluor counter 22108* and VHR inh abs 13.
Screening Cc1ccc(SCC(=O)Nc2cc(C)on2)cc1 returned MazF activator 2, BoNT A protease 0, Anthrax LF prot -6, BoNT F protease -2, Autofluor counter 10411 and VHR inh abs 22.
O=C(CCl)N(c1ccccc1)C1CCCCC1 was read as MazF activator 4, BoNT A protease 0, Anthrax LF prot 1, BoNT F protease -8, Autofluor counter 3244 and VHR inh abs 10.
